# Results taken from PubChem BioAssay AID641 (Vanderbilt High Throughput Screening Facility, 2007).
# The whole screen tested about 58,000 compounds, of which about 3,400 (5.9%) were called active. The sample holds actives, similar compounds and a random draw of the others, so the mix is not that of the screen. A number with no mark means an inactive call.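 How the source made its calls: active means luminescence count or its row- and column-corrected plate score outside the 99.7% band of the plate's sample wells, on either side; inactive means the rest.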 Where a SMILES comes first, the peptide text is derived from it. The star is where a group is joined. Bz = O=C(c1ccccc1)*
# Molecular target: D(1A) dopamine receptor (Homo sapiens) (UniProt P21728)
# Assay: D1 CRE-luciferase signal change, two-sided – cell-based, HEK293 D1, dopamine EC30, D1 allosteric modulator project, primary screen (AID 641)
# Conditions: dopamine EC30 potentiation, at 10 µM, actives deviate in either direction
# Sequence of D(1A) dopamine receptor (Homo sapiens) (P21728 whole entry, looked up): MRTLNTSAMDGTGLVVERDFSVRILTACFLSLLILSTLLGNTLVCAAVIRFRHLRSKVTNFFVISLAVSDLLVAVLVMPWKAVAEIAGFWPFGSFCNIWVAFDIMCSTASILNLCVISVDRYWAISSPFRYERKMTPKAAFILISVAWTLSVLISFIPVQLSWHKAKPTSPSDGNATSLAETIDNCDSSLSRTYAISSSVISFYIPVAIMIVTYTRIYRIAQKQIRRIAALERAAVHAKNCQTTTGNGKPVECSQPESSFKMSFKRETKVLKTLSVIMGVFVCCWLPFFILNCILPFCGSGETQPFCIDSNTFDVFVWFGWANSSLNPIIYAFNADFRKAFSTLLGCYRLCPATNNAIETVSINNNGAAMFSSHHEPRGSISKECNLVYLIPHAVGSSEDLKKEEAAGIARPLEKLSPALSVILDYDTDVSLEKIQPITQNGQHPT
row,SMILES,B-score
1,Cc1noc(C)c1S(=O)(=O)N1CCCC(C(=O)Nc2nccs2)C1 (stereo not given),-0.254
2,O=C(Nc1cccnc1)c1ccc2c(c1)OCO2,-0.0115
3,Cc1ccnc(N2CCCC(C(=O)Nc3cc(F)ccc3C)C2)n1 (stereo not given),-0.197
4,CCCc1nc2ccccc2c(C(=O)OCc2nnc(-c3cc(OC)c(OC)c(OC)c3)o2)c1CC,2.19
5,Nc1nnc(C2CCCC2)s1,-1.25
6,CCOC(=O)c1sc(NC(=O)C(CC)Sc2nccn2C)nc1C (stereo not given),0.947
7,C=C(C)Cn1c(N2CCN(CC)CC2)nc2c1c(=O)[nH]c(=O)n2C,0.264
8,CC(C)c1nc(-c2ccccn2)no1,-0.397
9,Cc1cccc2cc(C#N)c(N3CCCC3)nc12,-0.4
10,Cc1ccc2c(c1)N(CC(=O)N1CCCc3ccccc31)C(=O)C(C)O2 (stereo not given),1.2
11,O=P(O)(CN1CCCCC1)CN1CCCCC1,-0.0507
12,COc1ccc(CCNC(=O)C2CCCN(Cc3nc(-c4cccc(Cl)c4)oc3C)C2)cc1OC (stereo not given),0.204
13,COc1ccc(-c2ccc(Nc3ccc(S(=O)(=O)N4CCCC4)cc3)nn2)cc1OC,1.72
14,COC(=O)C(C)Sc1ccc2nnc(-c3cccc(F)c3)n2n1 (stereo not given),0.378
15,COCCCn1c(CCC(=O)O)ccc1-c1ccc(F)cc1,0.034
16,Cc1ccc(-n2ncc3c(=O)[nH]cnc32)c(C)c1,-0.523
17,O=C(Nc1nc(-c2ccncc2)cs1)C1COc2ccccc2O1 (stereo not given),1.39
18,COc1ccc(-c2nnc(SCC(=O)NC3CCCCC3)o2)cc1OC,5.11 (active)
19,Cn1c(-c2ccc(C(=O)c3ccccc3)s2)nc2ccccc21,-0.58
20,CCOc1cccc(-c2nnc3sc(COc4ccc(OC)cc4)nn23)c1,-0.0728
21,CCn1ncc(C2=NOC(C(=O)N3CCN(c4ccccc4)CC3)C2)c1C (stereo not given),-0.447
22,O=C(Nc1nc(-c2ccc3c(c2)OCO3)cs1)c1ccncc1,-3.4 (active)
23,COC(=O)c1c(NC(=O)CSc2nc3c(c(=O)n(C)c(=O)n3C)n2C(C)C)sc(C)c1C,3.35
24,Cc1ccc(C(c2sc3nc(C)nn3c2O)N2CCN(c3ccccc3)CC2)cc1 (stereo not given),-3.44 (active)
25,O=S(=O)(c1cccs1)N1CCc2ccccc2C1,7.95 (active)

row,SMILES,B-score
1,O=c1cccc(-c2ccc(Br)cc2)o1,1.11
2,CSCCC1NC2(C(=O)Nc3ccc(Cl)cc32)[C@@H]2C(=O)N(C3CCCC3)C(=O)[C@H]12 (stereo not given in full),0.395
3,CN(C)CCNC(CC(=O)Nc1ccc(Cl)c(Cl)c1)C(=O)O (stereo not given),0.834
4,Cn1c(SCC(=O)Nc2cccc(O)c2)nnc1-c1ccc(S(=O)(=O)N2CCOCC2)cc1,0.0252
5,COC(=O)C1=C(C)NC2=C(C(=O)c3ccccc32)C1c1ccc(-c2ccc(C(=O)O)cc2)o1 (stereo not given),6.14 (active)
6,CC1(C)CC(=O)NC=C(c2ccccc2)C1,-0.105
7,CCOC(=O)C1=C(C)NC(C)=C(C(=O)OCC)C1c1ccccn1,-0.891
8,Cc1cccc(-n2nc3c(c2NC(=O)c2ccc(Br)o2)CSC3)c1C,0.109
9,Cc1ccc2c(c1)N(CCCC(=O)NCc1cccnc1)C(=O)CO2,-0.742
10,CCCC(C)n1[nH]c(=O)c2c(C)cc(C)nc21 (stereo not given),1.59
11,COC(=O)Nc1c(C)n(C)n(-c2ccccc2)c1=O,-1.4
12,O=C(Nc1c(C(=O)N2CCCCC2)cnn1-c1ccccc1)c1ccco1,-0.19
13,COC(=O)c1ccc(NC(=O)c2ccco2)cc1,-1.96
14,CC1CCN(Cc2nc3c(c(=O)n(C)c(=O)n3C)n2CCc2ccccc2)CC1,0.377
15,Cc1cc(/C=N/n2cnnc2)c(C)n1-c1ccc2ncccc2c1,-0.264
16,C/C(=C\C(=O)c1cccnc1)Nc1ccc(C)c(C)c1,0.381
17,c1ccc2c(NCC3CCCO3)nc(-c3ccncc3)nc2c1 (stereo not given),6.75 (active)
18,CCCCCn1c(SCCC(C)C)nc2c1c(=O)[nH]c(=O)n2C,0.151
19,COc1ccc(S(=O)(=O)N(CCCN2CCCC2=O)Cc2cc3c(C)ccc(C)c3[nH]c2=O)cc1,0.354
20,Cc1cc(C)c2c(n1)nn1c(N3CCOCC3)cc(C)nc21,1.9
21,CCCN1Cc2cccc(C(=O)NCc3ccccc3)c2C1=O,11.5 (active)
22,CCOC(=O)C1CCCN(C(=O)c2sc3nc(C)nc(N4CCOCC4)c3c2C)C1 (stereo not given),-3.4 (active)
23,C=CCn1c(SCc2csc(C)n2)nc2scc(-c3ccc(C)o3)c2c1=O,-0.492
24,COC(=O)c1cc(OC)c(OC)cc1NC(=O)C1CCCO1 (stereo not given),3.46
25,N#CCCN1CCN(S(=O)(=O)c2ccc(S(=O)(=O)NC3CC3)cc2)CC1,-0.0246

row,SMILES,B-score
1,Cn1c(=O)[nH]c(=O)c2c1nc(N1CCN(CCO)CC1)n2CCSc1nc2ccccc2s1,0.525
2,O=C(COc1ccccc1Cl)Nn1cnnc1,-0.264
3,O=C(CCN1C(=O)c2ccccc2C1=O)Nc1ccncc1,0.176
4,COc1ccc(OC)c(-n2cc3c(=O)n(C)c(=O)n(C)c3c2)c1,1.9
5,Cc1ccc(C(c2sc3nc(C)nn3c2O)N2CCN(c3ccc(F)cc3)CC2)cc1 (stereo not given),-1.2
6,Cc1nn(-c2ccccc2)c2c1C(=O)NC(=O)C(C)(C)C2,20.5 (active)
7,O=C(CCCn1c(=O)[nH]c2cc(Cl)ccc2c1=O)NCCN1CCN(c2ccccc2)CC1,-3.76 (active)
8,COc1cc(OC)c(NC(=O)c2ccc(Br)o2)cc1Cl,-0.284
9,CCC(C)NC(=O)N[C@@H](CCSC)C(=O)O (stereo not given in full),-0.322
10,CCc1ccc(-c2nnn(Cc3nn[nH]n3)n2)cc1,-0.837
11,Cn1nc(-c2ccc(Cl)cc2)c2cc(C(=O)NCc3ccco3)sc21,-0.605
12,CCC(=O)c1cc2c(cc1NC(=O)c1cccs1)OCCO2,1.41
13,CCOc1cc(/C=N/O)cc(Br)c1OC,10.9 (active)
14,Fc1c(F)c(C(F)(F)F)c(F)c(F)c1N1CCN(c2ccc3nnc(C(F)(F)F)n3n2)CC1,0.11
15,CCCN(CCC)C(=O)C1c2ccccc2Oc2ccccc21,0.123
16,CC1Cc2ccccc2N1C(=O)Cn1cnc2ccccc2c1=O (stereo not given),-0.115
17,CCOC(=O)c1sc(NC(=O)CSc2ncccn2)c(C#N)c1C,1.81
18,CC(=O)NC(C)c1nc2ccccc2n1Cc1ccccc1F (stereo not given),0.517
19,C/C(=C\C(=O)c1ccccc1)Nc1cccc(O)c1,4.14 (active)
20,O=C(CCCCn1c(=O)[nH]c2ccccc2c1=O)NCc1ccc2c(c1)OCO2,0.766
21,COc1ccc(OC)c2[nH]c(=O)c(CCNC(=O)C(C)(C)C)cc12,-0.197
22,CCN1CCCC1CNc1ncnc2c1[nH]c1ccc(F)cc12 (stereo not given),-0.311
23,Cc1cc(NC(=O)CN2CCCCC2C)nc2c1c(=O)oc1ccccc12 (stereo not given),-0.0379
24,Cc1ccccc1CSCC(=O)NC(=O)NC(C)(C)C,0.485
25,CCOc1cc(-c2nc3cc(C)ccn3c2NCC2CCCO2)ccc1O (stereo not given),-0.604

row,SMILES,B-score
1,CCOc1cccc(=O)c2c(C)n(CC3CCCO3)c(C)c12 (stereo not given),0.961
2,O=C(NCCCNCc1ccccc1)c1ccc(/C=N/O)nc1,-0.581
3,CCOC(=O)N1CCN(CC(=O)c2ccc3c(c2)CCN3)CC1,-0.515
4,NC(=O)c1ccccc1NC(=O)c1ccccc1F,-0.754
5,CCCOC(=O)c1[nH]c2c(c1C)C(=O)CC(c1cc(OC)c(OC)c(OC)c1)C2 (stereo not given),-3.89 (active)
6,COc1cc2[nH]c(=O)n(CCC(=O)NC3CCN(Cc4ccccc4)CC3)c(=O)c2cc1OC,-0.633
7,CCOC(=O)NC(C(F)(F)F)(C(F)(F)F)P(=O)(c1ccccc1)c1ccccc1,-0.00139
8,Cc1ccc(N2C(=O)CC(NCc3ccc4c(c3)OCO4)C2=O)cc1Cl (stereo not given),0.36
9,C=CCSc1nc2c(c(=O)[nH]1)C(C(C)C)C(C#N)=C(N)O2 (stereo not given),10.1 (active)
10,Cc1ccc(CNC(=O)CCCNC(=O)c2ccc(Cl)cc2)n1C,-1.3
11,NC(=O)c1ccsc1NC(=O)c1ccco1,0.317
12,COc1nc(NCc2ccc(Cl)cc2)nc(OC)n1,6.81 (active)
13,Cc1ccc(C(=O)Nc2nnc(-c3ccncc3)s2)o1,-0.406
14,C#CCN1C(=O)C(O)(CC(=O)c2cc(OC)ccc2OC)c2ccccc21 (stereo not given),0.733
15,CC1CCN(c2nc3c(c(=O)[nH]c(=O)n3C)n2CCCc2ccccc2)CC1,3.73 (active)
16,N#Cc1c(N)sc2c1CCN(C(=O)OCc1ccccc1)C2,5.84 (active)
17,C=C(C)COc1ccc(-c2n[nH]c(C)c2-c2ccccc2)c(O)c1,0.197
18,N#Cc1nc(N)nc(N(c2ccccc2)c2ccccc2)n1,4.55 (active)
19,Cc1ccc(S(=O)(=O)N2CC(=O)Nc3ccccc32)cc1C,0.0538
20,O=C(NC(Cc1ccccc1)C(=O)N1CCCC1C(=O)O)c1ccccc1 (stereo not drawn) (Bz-Phe-Pro-OH; configuration not given here),0.682
21,O=C(Nc1ccc2c(c1)OCCO2)C1CCCN(c2ncccn2)C1 (stereo not given),-3.93 (active)
22,O=C(CSc1nnc2ccccn12)c1ccccc1,-0.291
23,O=C(Nc1cccnc1)c1noc2c1CCCCC2,-2.9 (active)
24,CCC(=NC1CC(C)(C)NC(C)(C)C1)C1=C(O)CC(C)(C)CC1=O,-0.239
25,Cn1c(=O)c2[nH]c(NCC3CCCO3)nc2n(-c2ccccc2)c1=O (stereo not given),2.53 (active)
